Screening data: PubChem BioAssay, several laboratories
HSP90 inh: HSP90 inhibitors, primary screen, cell lysate, luminescence; Heat shock protein HSP 90 (rabbit reticulocyte lysate; luciferase refolding); Rabbit reticulocyte lysate, luciferase refolding luminescence, 3 h; inhibition, % at 5.6 µM; 0.91% of 290,000 active; AID 1789, 2009;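 active = inhibition above the screen-wide mean plus 3 SD, computed separately per campaign, cut at about 16% in these data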;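 note: 0% = DMSO wells and 100% = 60 µM geldanamycin wells; inhibitors lower the luminescence because luciferase stays unfolded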
TWEAK-Fn14 inh: inhibitors of TWEAK-Fn14 signaling, primary screen, luciferase reporter cells, uHTS; TWEAK-stimulated Fn14 reporter cells, luciferase luminescence, 8 h; inhibition, % at 10 µM; 2% of 360,000 active; in the data active = inhibition above about 50%
LMP1 NFkB inh: EBV LMP1-driven NF-kappaB luciferase reporter inhibitors, primary screen, cell-based, luminescence, single point; LMP1-induced NF-kappaB luciferase reporter cells; inhibition, % at 12.5 µM; 0.69% of 350,000 active; in the data active = inhibition above about 41%; inconclusive = no clear call, values can overlap the other calls;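 note: 0% = neutral control wells and 100% = reference inhibitor control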
HSF-1 act: HSF-1 activators, primary screen, NIH3T3-HGL cells, MG132 stress, luminescence, single point; NIH3T3-HGL HSF-1 luciferase reporter, 8 h; 100% = twice DMSO control signal; activation, % at 9 µM; 1.7% of 300,000 active; AID 504408, 2011;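 active = mean replicate activation of at least 50% with a set share of replicates each reaching 50%; inconclusive = only one of those two conditions met; inactive = mean below 50% and too few replicates reaching it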;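 note: 0% = median of the neutral control wells and 100% = twice that signal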
TROY NFkB inh: inhibitors of TROY-driven NF-kB signaling, primary screen, Q293 LMP1-TROYcd cells, NF-kB luciferase, uHTS; Q293 LMP1-TROYcd NF-kB luciferase reporter, 4 h; inhibition, % at 10 µM; 0.98% of 360,000 active;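 active = compounds whose plate-normalised and pattern-corrected inhibition of the luciferase reporter signal at the single screening dose is 50% or more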
HSF1 inhib: HSF1 inhibitors in luciferase reporter cells, primary screen, cell-based, NIH3T3, luminescence; NIH3T3-HGL HSE-luciferase, MG132-induced, luminescence 8 h; active compounds read low; activity change, negative = inhibition, % at 7.5 µM (by protocol); 0.77% of 300,000 active; AID 2098, 2009;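 active = more than half of replicate wells show activity change below -50%, luminescence cut by over half; inconclusive = some wells, but at most half, below -50%; inactive = no replicate well below -50%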;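 note: luciferase reports HSF-1 transcriptional activity via heat shock element; 0% = median of DMSO wells and -100% = zero luminescence signal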
The depositor's hits bear a star; ? = inconclusive; / = not tested or not shown. Most compounds without a hit are left out; they make up all but 4.7% or so of the library.

SMILES	HSP90 inh	TWEAK-Fn14 inh	LMP1 NFkB inh	HSF-1 act	TROY NFkB inh	HSF1 inhib
CC(C)N(CC(=O)Nc1ccc(Cl)cc1C(F)(F)F)C(=O)CCl	-1	63*	-21	35	-5	13
COc1ccc(N2c3ccccc3CN(Cc3ccccc3)[C@@H](C)[C@H]2Cc2cccnc2)cc1	/	0	-2	/	-2	/
Cc1ccccc1CN1C(=O)c2ccccc2C1c1nnnn1-c1ccc2c(c1)OCCO2 (stereo not given)	/	18	/	/	32	/
C#CCn1cc(/C=N/Nc2nc3ccccc3[nH]2)c2ccccc21	6	53*	-14	370*	-4	288
CCOc1ccc(NC2CCN(C(C)=O)CC2)cc1	1	0	42*	-16	-18	-4
O=C(CSc1nnc(COc2ccc(Cl)cc2)o1)Nc1ccc(N2CCOCC2)cc1	/	-12	-6	/	-20	/
COc1ccc(N=Cc2c(O)c3ccccc3oc2=O)cc1	-2	5	-6	12	27	12
CCc1cc(=O)oc2c(CN3CCN(C)CC3)c(O)ccc12	5	6	-8	4	10	7
COC(=O)COc1cc(Cl)c(C=O)cc1OC	0	-5	2	0	-1	5
Cc1cccc(N2CCCn3c2nc2c3c(=O)n(CCN3CCOCC3)c(=O)n2C)c1	-4	108*	8	21	11	1
CC(Sc1ccc(Cl)cc1)C(=O)NNC(=O)c1csc(N2CCOCC2)n1 (stereo not given)	-2	2	0	-4	-9	-1
CCOC(=O)C(=Cc1ccc(Br)cc1)C(=O)OCC	6	59*	6	148*	28	113
Cc1cccn2c(=O)nc(SCC(=O)N3N=C(c4cccs4)CC3c3ccc(F)cc3)nc12 (stereo not given)	/	-6	-9	95*	2	50
CCOC(=O)[C@]12CCC=C1N(Cc1cccc3ccccc13)C(=O)[C@H](CC(=O)N1CCOCC1)C2	/	-8	/	/	-1	/
CCCc1ccc2oc(C(=O)NCCN3CCCC(C(N)=O)C3)c(C)c2c1 (stereo not given)	-1	4	0	-9	-12	5
CN(c1ccc(O)cc1)c1nc(-c2ccccc2)cs1	-2	55*	-7	/	-44	/
COC1C(CO)OC(n2c3c(Cl)cccc3c3c4c(c5c6cccc(Cl)c6[nH]c5c32)C(=O)NC4=O)C(O)C1O (stereo not given)	/	0	60*	/	18	/
COc1ccc(-c2c(C)nc3c(-c4ccsc4)cnn3c2N)cc1	8	32	-30	-21	57*	-19
CCCCC[C@@H](C)N1C[C@@H](COCc2ccccc2)Oc2cc(N3CCC[C@@H]3COC)ccc2S1(=O)=O	/	-2	/	/	-35	/
O=C(NCc1ccco1)C1CCN(C(=O)c2cc3sccc3n2Cc2ccc(Cl)cc2)CC1	-1	50*	14	38	45	16
O=[N+]([O-])c1ccc(-c2nc(C(Cl)Cl)c3ccccc3n2)cc1	-2	-36	20	115*	34	65
C(=N\Nc1nc(-c2cccnc2)nc2ccccc12)/c1ccccc1	-4	15	/	4	-45	-2
CSCCC(NS(=O)(=O)c1cccc(C(F)(F)F)c1)C(=O)N(C)CCOc1ccc(Cl)cc1 (stereo not given)	/	26	-27	65*	17	34
CCc1ccc(/C=N/NC(=O)c2c[nH]c3ccccc23)s1	-1	-19	-46	58*	-100	25
S=C(NCCCNC(=S)Nc1ccccc1)Nc1ccccc1	3	18	3	-11	1	-2
SMILES	HSP90 inh	TWEAK-Fn14 inh	LMP1 NFkB inh	HSF-1 act	TROY NFkB inh	HSF1 inhib
CCc1nc2ccc(C(=O)NCCOc3ccc(OC)cc3)cn2c1N(CC)CCOC	/	8	/	/	-6	/
O=C(CN1c2ccccc2Sc2ccccc21)NNC(=O)Nc1cccc(Cl)c1	0	40	2	13	53*	2
O=C(CSc1ccc(-c2nc3ccccc3[nH]2)cn1)Nc1ccc(S(=O)(=O)N2CCCC2)cc1	-3	52*	-33	11	18	9
CC1CCc2nc(NC(=O)C3CC3)sc2C1 (stereo not given)	1	-27	4	13	-60	9
Cc1cccc(NC(=O)CSc2cc(C)c(C#N)c3nc4ccccc4n23)c1	3	-4	1	417*	-27	268
COc1ccc(NC(=O)C2Cc3c(-c4ccccc4)ccnc3O2)cc1OC (stereo not given)	/	39	/	/	26	/
Cc1c(C(=O)NCc2ccc(Cl)c(Cl)c2)sc(=O)n1Cc1ccc(S(C)(=O)=O)cc1	/	53*	/	/	38	/
COc1cc(-c2cc(NC=O)c3ncc(-c4ccc(C(C)=O)cc4)n3c2)ccc1O	/	48	/	/	13	/
CC(=O)C1CCC2C3C=CC4=CC(=O)CCC4(C)C3CCC12C (stereo not given)	/	-15	/	/	1	/
O=C(NCc1ccco1)c1nc2c(nnn2Cc2ccccc2Cl)c(=O)[nH]1	2	85*	31	29	85*	8
CCCCCCN1CCN(C2CN(Cc3cn(Cc4ccc(C)cc4)nn3)S(=O)(=O)C2)CC1 (stereo not given)	/	5	/	/	15	/
COc1cc(N=c2c([N+](=O)[O-])nn(-c3ccc4c(c3)OCCO4)n2O)cc(OC)c1	12	41	6	-32	53*	-14
COc1ccc(NC(=O)N(C)C[C@@H]2OCc3cnnn3CCCC(=O)N([C@H](C)CO)C[C@@H]2C)cc1	/	6	-5	/	-6	/
Cc1ccc(S(=O)(=O)N2CCCC(C(=O)NCCc3ccc(Cl)cc3)C2)cc1 (stereo not given)	/	12	-9	/	15	/
CC(C)(C)c1ccc(C(=O)CC(=O)c2cc(Cl)ccc2O)cc1	-1	-6	6	30	-37	7
CC1CN(C(=O)CCC(=O)NCc2ccccc2)c2cc(Cl)ccc2O1 (stereo not given)	67*	20	-1	6	-3	3
COc1ccc(CCNC(=O)c2cccc([N+](=O)[O-])c2)cc1OC	/	-18	14	-88	21	-87*
COc1cc(C(c2c(C)[nH][nH]c2=O)c2c(C)[nH][nH]c2=O)ccc1OC(=O)c1cccc([N+](=O)[O-])c1	3	21	5	/	-2	/
COc1ccc(C(=O)N2CCC2(C)C(=O)NC(C)C)c(OC)c1 (stereo not given)	/	-34	/	/	0	/
CCNc1ccc(C(=O)N/N=C/c2c(C)nn(-c3ccccc3)c2N2CCCC2)cc1[N+](=O)[O-]	-4	31	21	-9	8	-1
Cc1c(/C(O)=C2\C(=O)C(=O)N(CCCN(C)C)C2c2ccco2)cnn1-c1ccccc1 (stereo not given)	/	80*	24	/	80*	/
COc1cccc(C(=O)Nc2ccccc2)c1	0	9	-27	30	-35	3
CCCOc1ccccc1N/C(N)=N/c1nc(C)cc(C)n1	0	3	4	-8	-3	-14
CCCN(CCC)c1ccc(/C=C/c2ccc3cc(OCC)ccc3n2)cc1	5	43	-13	-12	11	1
O=C(Nc1cccc2c1CCCC2)c1cc(C2CCCCN2C(=O)CCCc2ccccc2)on1 (stereo not given)	/	22	/	/	4	/
